Shiga inhibitor: A qHTS for Small Molecule Inhibitors of Shiga Toxin; Vero cells, Shiga toxin protein synthesis inhibition reporter; inhibition, % at 38.7 µM; 290,000 compounds, 9.2% hits; in the data active = inhibition mostly above about 28%, no sharp cut-off; inactive = mostly below about 43%; also: 0% is about no effect
Pf growth 48h: Primary qHTS for delayed death inhibitors of the malarial parasite plastid, 48 hour incubation. 310,000 compounds, 5.9% hits. P. falciparum luciferase growth in erythrocytes, 48 h. Potency, µM (doses to about 28.7 µM), without a hit: at the highest dose activity change, negative = inhibition, most hits filed as inhibitors. AID 504832, 2011; also: potency is read from the fitted curve at half-maximal effect; % is scaled to controls: 0 for no effect and ±100 for the full control effect
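Cell-based growth assay: transgenic P. falciparum expressing firefly luciferase, cultured in red cells within RPMI 1640 containing 0.5% w/v Albumax, 24 mM bicarbonate and gentamycin. A drop in luciferase activity indicates inhibition.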
Pf growth 96h: Primary qHTS for delayed death inhibitors of the malarial parasite plastid, 96 hour incubation; P. falciparum luciferase reporter growth, 96 h; 320,000 compounds, 6.9% hits; Potency, µM (highest dose often 28.7 µM), for inactives: at the highest dose activity change, negative = inhibition, usual class: inhibitors; AID 504834, 2011; also: potency is read from the fitted curve at half-maximal effect; % is scaled to controls: 0 for no effect and ±100 for the full control effect
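P. falciparum expressing integrated firefly luciferase, in erythrocytes at 2% hematocrit, 0.05% parasitemia, incubated with compounds 96 h at 37 C, 5% CO2. Growth inhibition read as loss of luminescence; two-generation exposure targets delayed-death apicoplast inhibitors.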
CHX counter: Cycloheximide Counterscreen for Small Molecule Inhibitors of Shiga Toxin. cell reporter, cycloheximide protein synthesis inhibition counterscreen. max response, %. 300,000 compounds, 12% hits. AID 2314, 2010; in the data active = max response mostly above about 13%, no sharp cut-off; inactive = mostly below about 14%; also: read at 38.3 µM for the half of the compounds with a filed dose; 0% is about no effect
* = called active by the depositor; i = inactive; u = inconclusive; x = not tested or not shown; + = active, no number. Shown are actives, neighbours in structure and some others; about 21% of the full set was active somewhere. Unless noted, calls follow the shape of the dose curve; as a rule, active = well fitted inhibition curve with a large enough effect; inconclusive = small, poorly fitted or top-dose-only effect, or another doubt; inactive = no such curve, though single readings can be large or run the other way.

SMILES | Shiga inhibitor | Pf growth 48h | Pf growth 96h | CHX counter
O=C(/C=C/c1ccccc1)N1CCN(CCN2C(=O)c3cccc4cccc(c34)C2=O)CC1 | -8.9 | 2.6% | -9.1% | 0.8
CC(=O)c1sc(NC(=O)COc2ccc(Cl)cc2C)nc1C | 44.2 | u | 60.9% | 27.8*
Cc1sc(NC(=S)NC(=O)c2cccs2)nc1-c1ccc(C(C)C)cc1 | -8.0 | 11.2% | 16.7% | -1.7
C=CCn1c(=N)c(C(=O)NCCCOC)cc2c(=O)n3ccccc3nc21 | -8.8 | 11.3% | 18.2% | -2.9
Cc1ccc(N=C2CCCN2Cc2ccccc2)c(C#N)c1 | + | 8.8% | u | 17.5*
CCOc1ccc(CN2CCNC(=O)C2CC(=O)NCCN2CCOC2=O)cc1 (stereo not drawn) | -26.1 | 9.6% | 22.3% | -0.9
O=[N+]([O-])c1ccc(N2CCN(c3ccccc3F)CC2)nc1 | 3.9 | -11.2% | 81.8% | 1.0
O=[N+]([O-])c1sccc1CS(=O)(=O)c1ccccc1 | 4.1 | 3.8% | 7.4% | -0.4
O=C1N(Cc2cccc(Cl)c2)C[C@@H]2C[C@@H](c3cccc4ncccc34)N3CCC[C@@]123 | 20.2 | 1.65µM* | 20.6% | 4.3
C=CCn1c(O)c(C(C)=Nc2ccc(C(=O)OCC)cc2)c(=O)[nH]c1=O | 43.0 | -3.8% | x | 7.0
COc1ccccc1CN1CC(C(=O)N(C)Cc2nc(C)cs2)CCC1=O (stereo not drawn) | 38.6 | 7.6% | u | 17.0*
CC(=O)N1CCCN(C(=O)c2cc(COc3c(F)cccc3F)on2)CC1 | 12.2 | u | 0.0% | 3.7
Cc1ccc(-c2cc(C(=O)Nc3cccnc3)[nH]n2)c(O)c1C | 100.4* | u | -7.6% | 38.8*
O=[N+]([O-])c1ccc(CN2C=NS(=O)(=O)c3ccccc32)cc1 | -2.5 | -1.1% | 0.0% | -1.6
O=C(NCC1CC1)c1ccc2c3n(nc2c1)-c1ccccc1CO3 | 91.9* | 145.7% | 120.7% | 30.4*
COc1cccc(N2C(=NC(=O)CCc3ccccc3)SC3CS(=O)(=O)CC32)c1 (stereo not drawn) | -1.8 | 9.1% | u | -7.3
O=C(CNc1ccccc1)Nc1ccc(F)cc1 | 118.3* | 223.5% | x | 75.1*
CCn1nnnc1SCC(=O)Nc1ccc2c(c1)OCCO2 | 64.1* | 465.3% | u | 43.7*
CNc1cnn(-c2ccc(C)cc2)c(=O)c1Sc1ccc(C)cc1 | -4.5 | -1.6% | -22.8% | -4.9
CN(C)CCCNc1cn[nH]c(=O)c1Cl | 14.5 | x | -4.6% | -2.0
O=C1CCC(C(=O)N2CCCO2)CN1Cc1cccc(C(F)(F)F)c1 (stereo not drawn) | 44.1* | 7.5% | 50.3% | 29.0*
CCOC(=O)c1cnc2nc(C)[nH]n2c1=O | -5.3 | 5.7% | 47.8% | -3.1
COc1ccc(N2CCCn3c2nc2c3c(=O)n(Cc3ccc(C)cc3)c(=O)n2C)c(OC)c1 | 3.8 | 9.28µM* | 0.0% | 11.2
COc1cc(/C=N\NC(=O)c2ccc(C)nc2)ccc1OC(=O)c1cccc(F)c1 | -2.1 | 48.1% | 6.9% | -3.0
Cc1cccc(NC(=O)c2cccc(N3C(=O)C4CCC(C)CC4C3=O)c2)c1C (stereo not drawn) | -8.0 | -28.7% | 37.5% | -2.6
SMILES | Shiga inhibitor | Pf growth 48h | Pf growth 96h | CHX counter
COc1ccc(C)cc1NC(=O)CCc1c(C)nn(-c2ccc(N3CCCCC3)nn2)c1C | 45.3 | -16.9% | -18.1% | 18.3*
Cc1ccc(-c2nc(-c3ccccn3)no2)cc1 | -10.5 | 1.2% | x | -9.7
Cc1cc(C)cc(NC(=O)CCc2c(C)nn(-c3ccc(N4CCCCC4)nn3)c2C)c1 | 50.6* | 34.0% | 8.1% | 48.2*
CCN1CCN(C2=NC(=O)/C(=C/c3ccc(C)o3)S2)CC1 | 3.8 | -2.4% | 13.1µM* | 25.0
O=C(N/N=C/c1c(O)n(CCc2ccccc2)c(=O)[nH]c1=O)c1ccccc1 | 30.9* | 92.1% | 62.7% | 29.6*
Cc1ccc(Sc2cc(C)nc(-c3ccccn3)n2)cc1 | 46.4 | u | u | 30.8*
CCOC(=O)NNc1ccc(C(F)(F)F)cn1 | -0.8 | 100.2% | 23.2% | -1.2
O=c1[nH]c(=S)n(C2CC2)c(O)c1/C=N/Nc1cccc2ccccc12 | 72.4* | 11.4% | -97.9% | 25.2*
Cc1ccc(O)c(C(=O)c2cnc3c(c2)c(-c2ccc(F)cc2)c(C#N)c(=O)n3C)c1 | 22.6 | u | u | 6.6
CCOc1ccc(C2/C(=C(/O)c3ccc4c(c3)CC(C)O4)C(=O)C(=O)N2CCCn2ccnc2)cc1OCC (stereo not drawn) | -5.7 | -5.6% | u | -6.4
Cc1nn(CC(=O)NCCN2CCOCC2)c(=O)c2cc3sccc3n12 | -2.6 | 8.7% | 19.3% | -2.7
COc1ccc2[nH]cc(CCNC(=O)COc3ccc4ccc(=O)oc4c3)c2c1 | 2.2 | 4.9% | 12.6% | 1.2
Cc1ccc2oc(=O)n(CCCOc3ccccc3C)c2c1 | 44.8* | 23.4% | -1.1% | 15.7*
Cc1ccc(O)c(C(=O)c2cnc3c(c2)c(=O)n(C)c(=O)n3C)c1 | -6.2 | u | 10.4µM* | -2.9
COc1cc(OC)cc(C(=O)Nc2ccc(NC(=O)c3ccco3)c(C)c2)c1 | 36.5 | 62.2% | 6.3% | 0.8
Cc1sc(NC(=O)c2cccs2)nc1-c1ccccc1 | 97.2 | 39.0% | -21.0% | 33.7*
O=C(NCc1cccnc1)Nc1cccc(C(F)(F)F)c1 | 13.3 | -21.1% | 1.47µM* | -2.6
O=c1oc(-c2ccc(Cl)c(Cl)c2)nn1-c1ccc(C(F)(F)F)cn1 | -15.9 | u | -28.5% | -1.6
COCCn1nnnc1SCC(=O)Nc1ccc2c(c1)OCO2 | 15.8 | 8.0% | 2.6% | 5.4
CCC[C@@H]1CCCO[C@@](C(=O)NCCN2CCOCC2)(C(F)(F)F)C1 | -1.6 | x | x | 5.6
Cc1cc(C)nc(NS(=O)(=O)c2ccc(NC(=O)c3ccco3)cc2)n1 | 15.8 | 56.1% | 0.0% | 0.4
CCC(C)c1ccccc1N1CC(C(=O)N2CCN(S(=O)(=O)c3ccccc3Br)CC2)CC1=O (stereo not drawn) | x | u | 11.7µM* | x
CCOCCCn1c(=N)c(C(=O)NCc2ccc3c(c2)OCO3)cc2c(=O)n3ccccc3nc21 | -10.4 | u | x | -1.6
COc1ccc(NC(=O)COc2ccc(/C=N/O)cc2OC)cc1 | 52.4* | 96.7% | 255.6% | 31.1*
COc1cnc(-c2ccccn2)nc1Sc1ccc(C)cc1 | 6.8 | 11.7µM* | u | 5.3
COc1ccc(N(C)S(=O)(=O)c2cccc(C(=O)NC3CCCCC3C)c2)cc1 (stereo not drawn) | 32.3 | u | u | 17.0
Cc1ccc(NC(=O)Nc2cccn(Cc3c(F)cccc3Cl)c2=O)cc1 | 34.2 | -20.3% | 5.22µM* | -0.8
COc1ccc2c(c1OC)C(=O)N1N=C(c3ccc(-c4ccccc4)cc3)CC21 (stereo not drawn) | -15.4 | u | u | 1.1
CC(C)(C)c1ccc(NC(=O)COC(=O)CCN2C(=O)c3cccc([N+](=O)[O-])c3C2=O)cc1 | 7.1 | 33.4% | 0.0% | 17.9*

Assay outcomes deposited in PubChem by National Center for Advancing Translational Sciences (NCATS).
